Inconclusive results are not listed. Calls of active or inactive are those of the source. Calls come from the whole dose curve; as a rule, active = well fitted activation curve with a large enough effect; inconclusive = small, poorly fitted or top-dose-only effect; inactive = flat fitted curve, though single readings scatter.
Experiment: Cellular Toxicity (caspase-3) Mesangial (AID 660);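 note: combined caspase 3 and 7 activity read by Caspase-Glo luminescence; cells exposed to compound for 16 h before the caspase read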
Conditions: mesangial cells, normalized: DMSO 0%, 100 µM tamoxifen 100%; series mostly up to 91.7 µM; caspase-3 activation: at the top concentration
Outline: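 Human renal glomerular mesangial cells, 1000/well, 5 h at 37 C before 16 h compound treatment. Caspase-Glo 3/7 luminescence after 20 min; normalized to DMSO and 100 uM tamoxifen, AC50 from Hill fit.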

SMILES	caspase-3 activation	outcome
Brc1ccccc1	0.0103% (inactive)	–
CCOP(=S)(OCC)SCSC(C)(C)C	-0.692% (inactive)	–
C=C(C)C#N	-0.437% (inactive)	–
CCSC(=O)Cl	0.597% (inactive)	–
Cc1cccc([N+](=O)[O-])c1	-1.92% (inactive)	–
Nc1c(Cl)c(Cl)nc(C(=O)O)c1Cl	0.509% (inactive)	–
CC(C)(C)OOC(C)(C)C	0.681% (inactive)	–
C=C(C)C(=O)OCC1CO1 (stereo not given)	-1.45% (inactive)	–
Cc1ccc([N+](=O)[O-])cc1C	-1.22% (inactive)	–
O=[N+]([O-])c1ccc(Cl)c(Cl)c1	0.982% (inactive)	–
C=CC(=C)C	-0.151% (inactive)	–
Cc1ccc2ccccc2c1	0.844% (inactive)	–
Nc1ccccc1Cl	0.389% (inactive)	–
Clc1ccc2ccccc2c1	-0.592% (inactive)	–
[O-][Br+2]([O-])O	–	inactive
Clc1nc(Cl)nc(Nc2ccccc2Cl)n1	-1.63% (inactive)	–
OCC1CO1 (stereo not given)	1.07% (inactive)	–
C=CCOC(=O)c1ccccc1N	1.29% (inactive)	–
C=CC(N)=O	–	inactive
CC(C)(c1ccccc1)c1ccc(O)cc1	0.726% (inactive)	–

SMILES	caspase-3 activation	outcome
CCN(CC)c1ccccc1	-0.813% (inactive)	–
S=C=Nc1cccc2ccccc12	-0.549% (inactive)	–
N#CCCCl	–	inactive
O=NN(CCO)CCO	-0.642% (inactive)	–
Cc1ccccc1N	–	inactive
C=CCOC(C)=O	-1.58% (inactive)	–
CCCC(=O)Cl	1.77% (inactive)	–
NC(=S)Nc1ccccc1	–	inactive
O=C(Cl)/C=C/C(=O)Cl	-0.191% (inactive)	–
C=C(Cl)Cl	0.52% (inactive)	–
ClCBr	0.307% (inactive)	–
COc1ccc(C=O)cc1OC	-0.548% (inactive)	–
C=CC(=O)OCC	-0.308% (inactive)	–
c1nc[nH]n1	-1.25% (inactive)	–
c1ccc2c(c1)CCCC2	-0.31% (inactive)	–
CCCSC(=O)Cl	2.28% (inactive)	–
Clc1cccc(C(Cl)(Cl)Cl)n1	0.127% (inactive)	–
O=NN(c1ccccc1)c1ccccc1	0.796% (inactive)	–
C1CCC2CCCCC2C1 (stereo not given)	0.777% (inactive)	–
CC(O)CCl (stereo not given)	1.02% (inactive)	–

Experiment: Cellular Toxicity (caspase-3) SK-N-SH (AID 661);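 note: 0% = DMSO basal and 100% = 10 µM staurosporine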
Conditions: SK-N-SH caspase-3 activation, qHTS, DMSO as zero, staurosporine as full; series mostly up to 91.7 µM; caspase-3 activation: at the top concentration
Outline: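 Human SK-N-SH neuroblastoma cells, 1500/well, were exposed to compounds for 16 hours at 37 °C. Caspase-Glo 3/7 luminescence was normalized to DMSO (basal) and 10 uM staurosporine (100%), and AC50 came from a Hill fit.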

SMILES	caspase-3 activation	outcome
Brc1ccccc1	0.192% (inactive)	–
CCOP(=S)(OCC)SCSC(C)(C)C	-2.42% (inactive)	–
C=C(C)C#N	-1.75% (inactive)	–
CCSC(=O)Cl	-2.57% (inactive)	–
Cc1cccc([N+](=O)[O-])c1	-0.716% (inactive)	–
Nc1c(Cl)c(Cl)nc(C(=O)O)c1Cl	1.61% (inactive)	–
CC(C)(C)OOC(C)(C)C	-0.69% (inactive)	–
C=C(C)C(=O)OCC1CO1 (stereo not given)	0.836% (inactive)	–
Cc1ccc([N+](=O)[O-])cc1C	-0.165% (inactive)	–
O=[N+]([O-])c1ccc(Cl)c(Cl)c1	-2.22% (inactive)	–
C=CC(=C)C	0.923% (inactive)	–
Cc1ccc2ccccc2c1	-2.61% (inactive)	–
Nc1ccccc1Cl	0.883% (inactive)	–
Clc1ccc2ccccc2c1	0.45% (inactive)	–
[O-][Br+2]([O-])O	–	inactive
Clc1nc(Cl)nc(Nc2ccccc2Cl)n1	-2.16% (inactive)	–
OCC1CO1 (stereo not given)	0.329% (inactive)	–
C=CCOC(=O)c1ccccc1N	-1.12% (inactive)	–
C=CC(N)=O	–	inactive
CC(C)(c1ccccc1)c1ccc(O)cc1	-0.0289% (inactive)	–

SMILES	caspase-3 activation	outcome
CCN(CC)c1ccccc1	0.202% (inactive)	–
S=C=Nc1cccc2ccccc12	0.289% (inactive)	–
N#CCCCl	–	inactive
O=NN(CCO)CCO	-0.0297% (inactive)	–
Cc1ccccc1N	–	inactive
C=CCOC(C)=O	-0.658% (inactive)	–
CCCC(=O)Cl	-0.643% (inactive)	–
NC(=S)Nc1ccccc1	–	inactive
O=C(Cl)/C=C/C(=O)Cl	1.17% (inactive)	–
C=C(Cl)Cl	0.759% (inactive)	–
ClCBr	0.299% (inactive)	–
COc1ccc(C=O)cc1OC	-0.0937% (inactive)	–
C=CC(=O)OCC	1.23% (inactive)	–
c1nc[nH]n1	0.527% (inactive)	–
c1ccc2c(c1)CCCC2	-1.77% (inactive)	–
CCCSC(=O)Cl	-0.11% (inactive)	–
Clc1cccc(C(Cl)(Cl)Cl)n1	-0.561% (inactive)	–
O=NN(c1ccccc1)c1ccccc1	-1.21% (inactive)	–
C1CCC2CCCCC2C1 (stereo not given)	-0.0391% (inactive)	–
CC(O)CCl (stereo not given)	-1.11% (inactive)	–

Experiment: Cellular Toxicity (caspase-3) H-4-II-E (AID 663);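 note: cells exposed to compound for 16 hr before readout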
Conditions: H-4-II-E rat hepatoma, scaled: DMSO 0%, 100 µM tamoxifen 100%; series mostly up to 92.2 µM; caspase-3 activation: at the top concentration
Outline: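 Apoptosis induction is scored as increased luminescence from caspase 3/7 substrate cleavage in rat hepatoma H-4-II-E cells exposed to compound for 16 hr. Activity is scaled between DMSO and 100 uM tamoxifen.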

SMILES	caspase-3 activation	outcome
Brc1ccccc1	0.000601% (inactive)	–
CCOP(=S)(OCC)SCSC(C)(C)C	-1.37% (inactive)	–
C=C(C)C#N	1% (inactive)	–
CCSC(=O)Cl	-0.499% (inactive)	–
Cc1cccc([N+](=O)[O-])c1	0.592% (inactive)	–
Nc1c(Cl)c(Cl)nc(C(=O)O)c1Cl	0.387% (inactive)	–
CC(C)(C)OOC(C)(C)C	-0.7% (inactive)	–
C=C(C)C(=O)OCC1CO1 (stereo not given)	-0.177% (inactive)	–
Cc1ccc([N+](=O)[O-])cc1C	0.374% (inactive)	–
O=[N+]([O-])c1ccc(Cl)c(Cl)c1	0.576% (inactive)	–
C=CC(=C)C	0.369% (inactive)	–
Cc1ccc2ccccc2c1	-1.4% (inactive)	–
Nc1ccccc1Cl	-0.0899% (inactive)	–
Clc1ccc2ccccc2c1	0.168% (inactive)	–
[O-][Br+2]([O-])O	–	inactive
Clc1nc(Cl)nc(Nc2ccccc2Cl)n1	0.509% (inactive)	–
OCC1CO1 (stereo not given)	0.295% (inactive)	–
C=CCOC(=O)c1ccccc1N	0.68% (inactive)	–
C=CC(N)=O	–	inactive
CC(C)(c1ccccc1)c1ccc(O)cc1	-0.173% (inactive)	–

SMILES	caspase-3 activation	outcome
CCN(CC)c1ccccc1	0.312% (inactive)	–
S=C=Nc1cccc2ccccc12	1.06% (inactive)	–
N#CCCCl	–	inactive
O=NN(CCO)CCO	0.626% (inactive)	–
Cc1ccccc1N	–	inactive
C=CCOC(C)=O	1.23% (inactive)	–
CCCC(=O)Cl	0.223% (inactive)	–
NC(=S)Nc1ccccc1	–	inactive
O=C(Cl)/C=C/C(=O)Cl	-0.347% (inactive)	–
C=C(Cl)Cl	-0.41% (inactive)	–
ClCBr	0.0414% (inactive)	–
COc1ccc(C=O)cc1OC	-0.33% (inactive)	–
C=CC(=O)OCC	-0.697% (inactive)	–
c1nc[nH]n1	0.595% (inactive)	–
c1ccc2c(c1)CCCC2	-0.0557% (inactive)	–
CCCSC(=O)Cl	1.53% (inactive)	–
Clc1cccc(C(Cl)(Cl)Cl)n1	-0.88% (inactive)	–
O=NN(c1ccccc1)c1ccccc1	0.669% (inactive)	–
C1CCC2CCCCC2C1 (stereo not given)	0.587% (inactive)	–
CC(O)CCl (stereo not given)	0.255% (inactive)	–

Source: PubChem BioAssay (NCATS)
